Data published in the supplement of paper PMC10849652.
The full data set covers some 7,900 targets. This sample favours those with a hit. About 0.6% of all pairs of compound and target were hits. Unmarked numbers belong to inactive results.

Experiments:
Experiment in all cases: log2 fold change, soluble protein after heating vs DMSO (PISA); higher = thermal stabilisation; K562 cells, 10 uM, 30 min; active = over 0.2 and 3.5 SD of the protein, either way, in both replicates (recomputed)
[1] = compound: C1COCCN1CCN2C3=CC=CC=C3N=C2NC(=O)C4=CC(=CC=C4)[N+](=O)[O-] [IRAK-1-4 Inhibitor I]
Summary of the method: (§1)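 Thermal stability values are relative to control samples and come from duplicates. They are expressed as log2 fold changes. For measurement, K562 cells (2×10^6 cells/mL) received 10 μM compound for 30 min, and aliquots were heated for 3 min over 48°C-58°C, pooled, and extracted at 4°C in PBS with 0.5% NP-40. Soluble protein, the supernatant after 21,000xg for 90 min, was quantified by TMTpro 16plex LC-MS/MS with equalised channel sums.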

[2] = compound: C=CC(=O)N1CCC[C@@H](n2nc(-c3ccc(Oc4ccccc4)cc3)c3c(N)ncnc32)C1 [ibrutinib]
Summary of the method: as §1

[3] = compound: CC(=O)c1cnc2ccc(-c3cc(Cl)c(O)c(Cl)c3)nc2c1N[C@H]1CC[C@H](CN(C)C)CC1
Summary of the method: as §1

[4] = compound: CC(C)(C)Cn1c(N)nc2ccc(-c3[nH]c(C(C)(C)C)nc3-c3ccc(F)cc3)nc21 [ralimetinib]
Summary of the method: as §1

[5] = compound: CC(C)(O)CC(=O)NCCn1ccc2ncnc(Nc3ccc(Oc4cccc(C(F)(F)F)c4)c(Cl)c3)c21
Summary of the method: as §1

[6] = compound: CC(C)C1=C2N=C(C=C(N2N=C1)NCC3=CC=CC=C3)NCCCCCCN
Summary of the method: as §1

[7] = compound: CC(C)C[C@@H](C=O)NC(=O)[C@H](CC(C)C)NC(=O)[C@H](CC(C)C)NC(=O)OCc1ccccc1
Summary of the method: as §1

[8] = compound: CC(C)N(C[C@H]1O[C@@H](n2cnc3c(N)ncnc32)[C@H](O)[C@@H]1O)[C@H]1C[C@@H](CCc2nc3cc(C(C)(C)C)ccc3[nH]2)C1 [pinometostat]
Summary of the method: as §1

[9] = compound: CC1=C(C(CC(=O)N1)C2=CC=C(C=C2)C(F)(F)F)C(=O)NC3=C(C=C4C(=C3)C=NN4)F
Summary of the method: as §1

[10] = compound: CC1=C(C2=C(C=C1)C(=O)C3=CC=CC=C3N2CCCN)C
Summary of the method: as §1

[11] = compound: CC1=C(C=C(C=C1)NC(=O)C2=CC(=CC=C2)C(C)(C)C#N)NC3=CC4=C(C=C3)N=CN(C4=O)C
Summary of the method: as §1

[12] = compound: CC1=C(C=C(C=C1)NC(=O)C2=CC(=CC=C2)N(C)C)NC(=O)C3=CC=C(C=C3)O
Summary of the method: as §1

[13] = compound: CC1=CC=C(C=C1)SC2=C3C=C(SC3=CN=C2)C(=O)N
Summary of the method: as §1

[14] = compound: CC1=NC(=CC=C1)C2=C(N=C(N2)C(C)(C)C)C3=CC4=NC=CN=C4C=C3
Summary of the method: as §1

[15] = compound: CCCCN(Cc1ccc(C(=O)NO)cc1)C(=O)Nc1ccccc1 [Nexturastat A]
Summary of the method: as §1

[16] = compound: CCCS(=O)(=O)Nc1ccc(F)c(C(=O)c2c[nH]c3ncc(-c4ccc(Cl)cc4)cc23)c1F [vemurafenib]
Summary of the method: as §1

[17] = compound: CCCS(=O)(=O)Nc1ccc(F)c(C(=O)c2c[nH]c3ncc(Cl)cc23)c1F
Summary of the method: as §1

[18] = compound: CCCc1cc(C)[nH]c(=O)c1CNC(=O)c1cc(-c2ccnc(N3CCN(C)CC3)c2)cc2c1cnn2C(C)C
Summary of the method: as §1

[19] = compound: CCN(CC)Cc1ccc2cc(COC(=O)Nc3ccc(C(=O)NO)cc3)ccc2c1 [givinostat]
Summary of the method: as §1

[20] = compound: CCN(CCCOc1ccc2c(Nc3cc(CC(=O)Nc4cccc(F)c4)[nH]n3)ncnc2c1)CCOP(=O)(O)O [barasertib]
Summary of the method: as §1

UniProt Q9NZ09, sequence (Q9NZ09 whole entry, looked up): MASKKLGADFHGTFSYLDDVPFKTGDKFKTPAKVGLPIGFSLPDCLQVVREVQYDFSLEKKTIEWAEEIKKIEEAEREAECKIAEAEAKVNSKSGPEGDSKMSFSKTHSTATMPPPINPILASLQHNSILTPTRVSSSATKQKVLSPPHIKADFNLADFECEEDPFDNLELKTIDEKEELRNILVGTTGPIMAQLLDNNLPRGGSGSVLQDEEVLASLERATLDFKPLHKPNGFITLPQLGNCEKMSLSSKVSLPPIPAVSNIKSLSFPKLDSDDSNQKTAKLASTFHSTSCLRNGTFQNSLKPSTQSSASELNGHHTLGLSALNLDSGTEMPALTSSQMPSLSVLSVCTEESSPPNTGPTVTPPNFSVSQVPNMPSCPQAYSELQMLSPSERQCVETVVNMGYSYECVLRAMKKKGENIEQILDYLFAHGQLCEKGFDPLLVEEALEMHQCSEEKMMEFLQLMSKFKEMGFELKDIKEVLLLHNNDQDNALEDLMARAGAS
UniProt P68366, sequence (P68366 whole entry, looked up): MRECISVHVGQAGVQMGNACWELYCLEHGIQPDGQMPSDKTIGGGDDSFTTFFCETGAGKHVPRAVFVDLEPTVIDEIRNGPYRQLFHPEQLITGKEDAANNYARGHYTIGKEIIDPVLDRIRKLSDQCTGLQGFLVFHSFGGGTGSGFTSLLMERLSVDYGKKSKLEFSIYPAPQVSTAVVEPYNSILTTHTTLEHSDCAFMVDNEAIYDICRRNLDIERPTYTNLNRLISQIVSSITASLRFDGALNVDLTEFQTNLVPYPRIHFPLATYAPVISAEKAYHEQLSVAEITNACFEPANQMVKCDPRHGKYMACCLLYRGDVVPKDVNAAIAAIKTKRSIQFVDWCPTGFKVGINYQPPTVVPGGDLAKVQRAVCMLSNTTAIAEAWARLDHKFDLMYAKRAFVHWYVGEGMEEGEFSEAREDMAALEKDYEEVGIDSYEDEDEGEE
UniProt Q9NQH7, sequence (Q9NQH7 whole entry, looked up): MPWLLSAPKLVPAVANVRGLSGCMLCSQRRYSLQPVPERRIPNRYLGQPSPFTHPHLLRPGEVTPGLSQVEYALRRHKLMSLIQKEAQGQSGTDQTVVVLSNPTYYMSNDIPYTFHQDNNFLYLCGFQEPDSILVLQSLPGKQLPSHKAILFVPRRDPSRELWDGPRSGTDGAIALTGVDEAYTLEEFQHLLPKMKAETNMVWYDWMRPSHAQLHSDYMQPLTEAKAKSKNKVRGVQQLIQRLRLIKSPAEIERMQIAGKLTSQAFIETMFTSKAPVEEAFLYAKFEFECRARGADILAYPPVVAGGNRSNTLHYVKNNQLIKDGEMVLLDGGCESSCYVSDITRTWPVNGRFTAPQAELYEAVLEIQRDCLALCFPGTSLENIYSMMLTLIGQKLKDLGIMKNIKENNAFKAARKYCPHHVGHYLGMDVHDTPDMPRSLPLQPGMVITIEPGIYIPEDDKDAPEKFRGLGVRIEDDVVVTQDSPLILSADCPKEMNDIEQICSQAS
UniProt Q9NQ34, sequence (Q9NQ34 whole entry, looked up): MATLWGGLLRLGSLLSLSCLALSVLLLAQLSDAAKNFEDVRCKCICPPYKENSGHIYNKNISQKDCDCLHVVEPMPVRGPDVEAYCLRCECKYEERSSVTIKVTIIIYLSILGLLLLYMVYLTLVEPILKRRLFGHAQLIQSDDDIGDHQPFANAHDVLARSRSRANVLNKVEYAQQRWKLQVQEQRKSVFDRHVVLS
UniProt Q9UL33, sequence (Q9UL33 whole entry, looked up): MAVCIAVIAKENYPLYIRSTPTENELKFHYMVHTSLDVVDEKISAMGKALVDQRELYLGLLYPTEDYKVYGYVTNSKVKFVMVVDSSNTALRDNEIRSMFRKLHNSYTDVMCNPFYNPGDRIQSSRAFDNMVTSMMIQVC
UniProt P57081, sequence (P57081 whole entry, looked up): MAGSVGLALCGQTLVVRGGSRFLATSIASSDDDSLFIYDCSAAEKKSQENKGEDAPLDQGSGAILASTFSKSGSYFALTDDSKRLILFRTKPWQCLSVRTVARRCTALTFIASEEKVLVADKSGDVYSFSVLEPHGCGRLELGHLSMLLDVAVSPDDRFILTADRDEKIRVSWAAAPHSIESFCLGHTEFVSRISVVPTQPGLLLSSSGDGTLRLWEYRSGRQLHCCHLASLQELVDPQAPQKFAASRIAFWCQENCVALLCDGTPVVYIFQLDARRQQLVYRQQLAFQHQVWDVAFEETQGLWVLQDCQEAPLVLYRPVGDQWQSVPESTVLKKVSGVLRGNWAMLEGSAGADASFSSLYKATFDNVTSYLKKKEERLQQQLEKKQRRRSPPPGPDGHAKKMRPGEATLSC
UniProt Q9BZH6, sequence (Q9BZH6 whole entry, looked up): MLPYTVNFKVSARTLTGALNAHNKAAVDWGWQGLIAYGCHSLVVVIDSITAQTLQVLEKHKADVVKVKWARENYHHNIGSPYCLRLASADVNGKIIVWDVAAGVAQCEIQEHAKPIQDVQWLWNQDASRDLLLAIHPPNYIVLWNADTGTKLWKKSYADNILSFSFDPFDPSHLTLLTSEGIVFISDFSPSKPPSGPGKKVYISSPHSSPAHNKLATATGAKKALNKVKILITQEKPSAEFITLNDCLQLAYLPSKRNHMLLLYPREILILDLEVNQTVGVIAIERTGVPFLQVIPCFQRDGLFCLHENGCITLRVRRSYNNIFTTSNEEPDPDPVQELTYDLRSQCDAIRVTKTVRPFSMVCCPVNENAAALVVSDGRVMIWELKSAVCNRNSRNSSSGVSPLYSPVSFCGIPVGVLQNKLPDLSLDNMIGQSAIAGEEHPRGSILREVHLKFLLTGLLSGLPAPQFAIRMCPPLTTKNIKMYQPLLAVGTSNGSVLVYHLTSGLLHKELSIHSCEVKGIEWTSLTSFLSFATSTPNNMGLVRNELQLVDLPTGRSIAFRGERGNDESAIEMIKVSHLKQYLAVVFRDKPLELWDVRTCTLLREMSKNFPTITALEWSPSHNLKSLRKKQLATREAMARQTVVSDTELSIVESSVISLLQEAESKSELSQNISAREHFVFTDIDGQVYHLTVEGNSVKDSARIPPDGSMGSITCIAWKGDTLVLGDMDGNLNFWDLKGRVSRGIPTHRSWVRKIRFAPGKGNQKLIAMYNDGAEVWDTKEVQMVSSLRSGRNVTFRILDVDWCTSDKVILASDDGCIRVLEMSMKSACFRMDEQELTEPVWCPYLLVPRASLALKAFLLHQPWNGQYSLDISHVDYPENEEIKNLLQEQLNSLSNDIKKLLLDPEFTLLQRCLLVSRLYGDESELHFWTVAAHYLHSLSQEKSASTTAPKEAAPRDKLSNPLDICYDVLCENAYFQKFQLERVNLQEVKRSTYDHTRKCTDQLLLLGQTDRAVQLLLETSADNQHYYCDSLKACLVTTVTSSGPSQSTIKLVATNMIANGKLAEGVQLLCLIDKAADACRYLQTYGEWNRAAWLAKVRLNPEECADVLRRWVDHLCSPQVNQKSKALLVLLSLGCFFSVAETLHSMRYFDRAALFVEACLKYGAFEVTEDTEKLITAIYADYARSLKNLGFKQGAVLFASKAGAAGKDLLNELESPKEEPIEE
UniProt Q9UBK9, sequence (Q9UBK9 whole entry, looked up): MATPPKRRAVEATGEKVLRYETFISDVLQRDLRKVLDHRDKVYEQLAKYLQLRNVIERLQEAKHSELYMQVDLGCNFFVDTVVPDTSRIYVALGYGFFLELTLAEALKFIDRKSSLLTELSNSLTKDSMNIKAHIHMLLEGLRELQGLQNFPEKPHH
UniProt Q14157, sequence (Q14157 whole entry, looked up): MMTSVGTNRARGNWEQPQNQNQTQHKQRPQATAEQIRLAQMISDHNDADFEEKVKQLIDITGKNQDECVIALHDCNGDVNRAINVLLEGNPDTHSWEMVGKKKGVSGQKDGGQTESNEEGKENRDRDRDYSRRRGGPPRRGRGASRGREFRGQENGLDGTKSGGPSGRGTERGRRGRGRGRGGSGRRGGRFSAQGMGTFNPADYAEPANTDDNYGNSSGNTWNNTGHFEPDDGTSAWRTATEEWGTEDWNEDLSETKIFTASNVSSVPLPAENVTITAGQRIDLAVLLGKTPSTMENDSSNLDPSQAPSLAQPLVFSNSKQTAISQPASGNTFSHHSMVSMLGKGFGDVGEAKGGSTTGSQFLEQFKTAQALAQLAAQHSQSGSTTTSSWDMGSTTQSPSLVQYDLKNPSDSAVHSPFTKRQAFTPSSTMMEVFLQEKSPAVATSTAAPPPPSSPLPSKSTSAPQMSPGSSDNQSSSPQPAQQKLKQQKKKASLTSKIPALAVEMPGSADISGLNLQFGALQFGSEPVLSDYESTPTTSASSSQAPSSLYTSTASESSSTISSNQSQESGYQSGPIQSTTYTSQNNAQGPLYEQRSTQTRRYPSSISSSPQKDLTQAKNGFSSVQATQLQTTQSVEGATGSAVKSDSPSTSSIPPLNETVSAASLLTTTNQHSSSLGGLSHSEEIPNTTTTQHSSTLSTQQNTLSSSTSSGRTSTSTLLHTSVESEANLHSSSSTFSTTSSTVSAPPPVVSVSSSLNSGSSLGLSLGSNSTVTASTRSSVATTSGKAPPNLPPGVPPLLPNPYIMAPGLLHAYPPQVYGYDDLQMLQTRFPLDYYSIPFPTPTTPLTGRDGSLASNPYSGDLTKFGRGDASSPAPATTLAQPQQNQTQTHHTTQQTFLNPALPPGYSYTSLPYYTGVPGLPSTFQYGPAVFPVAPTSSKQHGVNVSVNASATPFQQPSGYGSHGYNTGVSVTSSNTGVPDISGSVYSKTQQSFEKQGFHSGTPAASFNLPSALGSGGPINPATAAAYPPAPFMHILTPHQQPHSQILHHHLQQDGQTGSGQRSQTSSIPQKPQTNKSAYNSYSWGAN
UniProt P02585, sequence (P02585 whole entry, looked up): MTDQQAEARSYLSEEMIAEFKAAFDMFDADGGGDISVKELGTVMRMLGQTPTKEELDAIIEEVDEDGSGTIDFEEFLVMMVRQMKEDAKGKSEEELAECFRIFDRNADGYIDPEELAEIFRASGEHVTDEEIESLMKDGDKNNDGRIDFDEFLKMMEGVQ

Row | Target | log2 fold change [1] | log2 fold change [2] | log2 fold change [3] | log2 fold change [4] | log2 fold change [5] | log2 fold change [6] | log2 fold change [7] | log2 fold change [8] | log2 fold change [9] | log2 fold change [10] | log2 fold change [11] | log2 fold change [12] | log2 fold change [13] | log2 fold change [14] | log2 fold change [15] | log2 fold change [16] | log2 fold change [17] | log2 fold change [18] | log2 fold change [19] | log2 fold change [20]
1 | TOM1 isoform 2 (UniProt O60784) | 0.101 | 0.013 | 0.028 | 0.071 | -0.017 | -0.302 | 0.033 | 0.023 | -0.006 | 0.16 | 0.17 | 0.026 | 0.02 | 0.051 | -0.028 | 0.17 | 0.041 | 0 | 0.013 | -0.01
2 | WDR11 (UniProt Q9BZH6) | 0.009 | -0.112 | -0.01 | -0.068 | -0.018 | -0.056 | -0.047 | 0 | 0.069 | 0.065 | -0.004 | 0.057 | -0.008 | -0.016 | -0.097 | -0.089 | -0.084 | -0.105 | 0.035 | 0.034
3 | TRAPPC2L (UniProt Q9UL33) | -0.013 | 0.003 | -0.004 | -0.125 | -0.11 | -0.083 | 0.24 | 0.001 | 0.062 | 0.014 | 0 | -0.135 | 0.133 | 0.045 | 0.003 | 0.076 | 0.11 | 0.055 | -0.123 | 0.05
4 | USP9X (UniProt Q93008) | -0.006 | -0.041 | -0.011 | 0.02 | -0.117 | -0.177 | 0.01 | 0.042 | 0.002 | 0.038 | -0.015 | -0.02 | -0.009 | 0.023 | 0.015 | 0.019 | 0.075 | 0.007 | 0.025 | 0.043
5 | WDR4 (UniProt P57081) | 0.024 | -0.052 | 0.022 | -0.033 | -0.003 | -0.005 | -0.072 | -0.017 | 0.019 | 0.028 | -0.112 | -0.055 | 0.173 | 0.104 | 0.048 | -0.004 | 0.26 (active) | -0.013 | -0.026 | -0.023
6 | UBAP2L isoform 1 (UniProt Q14157) | 0.076 | -0.006 | 0.007 | -0.025 | 0.016 | 0.103 | 0.029 | -0.031 | 0.073 | 0.055 | -0.057 | 0.035 | -0.016 | 0.025 | 0.012 | -0.083 | 0.246 (active) | -0.045 | -0.261 (active) | -0.011
7 | UBAP1 isoform 4 (UniProt Q9NZ09) | -0.058 | 0.07 | -0.001 | -0.024 | -0.044 | -0.087 | 0.107 | 0.018 | 0.184 | -0.112 | 0.082 | -0.002 | 0.135 | -0.015 | -0.049 | 0.005 | 0.159 | 0.018 | 0.13 | 0.033
8 | TMEM9B (UniProt Q9NQ34) | -0.019 | 0.038 | -0.083 | 0.324 (active) | 0.014 | -0.082 | -0.006 | 0.015 | 0.027 | 0.038 | -0.068 | 0.042 | 0.105 | 0.01 | -0.055 | 0.013 | 0.064 | 0.006 | -0.023 | -0.015
9 | VPS53 isoform 4 (UniProt Q5VIR6) | -0.035 | 0.011 | -0.046 | -0.022 | -0.101 | -0.142 | 0.095 | 0.076 | -0.032 | 0.036 | -0.037 | -0.053 | 0.01 | -0.031 | 0.022 | 0.046 | 0.003 | 0.03 | 0.045 | 0.045
10 | TRIP10 isoform 2 (UniProt Q15642) | 0.09 | -0.032 | -0.078 | 0.143 | 0.004 | 0.204 | -0.118 | -0.027 | 0.118 | -0.01 | -0.068 | -0.04 | 0.019 | 0.046 | 0.12 | 0.026 | 0.177 | 0.004 | 0.01 | 0.011
11 | VPS13B (UniProt Q7Z7G8) | 0.05 | -0.013 | -0.016 | -0.042 | -0.06 | -0.241 (active) | 0.121 | 0.007 | 0.03 | 0.015 | 0.02 | -0.028 | 0.06 | 0.057 | -0.011 | 0.008 | -0.011 | -0.008 | 0.002 | 0.002
12 | TNNC2 (UniProt P02585) | 0.042 | 0.012 | 0.004 | -0.068 | 0 | 0.116 | 0.025 | -0.067 | -0.005 | 0.114 | -0.064 | 0.037 | 0.002 | -0.024 | -0.011 | 0 | -0.016 | -0.045 | -0.037 | -0.004
13 | UXT isoform 2 (UniProt Q9UBK9) | 0.103 | -0.033 | -0.019 | -0.031 | -0.005 | 0.316 | 0.082 | -0.141 | -0.016 | 0.194 | 0.008 | 0.003 | 0.039 | -0.074 | 0.904 (active) | -0.023 | -0.013 | 0.041 | 0.211 | 0.022
14 | TUBA4A (UniProt P68366) | 0.039 | 0.01 | 0.001 | -0.044 | -0.032 | 0 | 0.016 | -0.039 | -0.014 | 0.011 | 0.005 | 0.004 | 0.061 | 0.04 | -0.03 | 0.005 | 0.068 | -0.004 | 0.014 | -0.002
15 | TXNL1 (UniProt O43396) | -0.035 | -0.014 | -0.001 | -0.003 | -0.03 | -0.052 | 0.278 (active) | -0.029 | -0.027 | 0.038 | 0.02 | -0.105 | 0.007 | 0.098 | 0.117 | 0.037 | 0.079 | 0.015 | 0.114 | 0.045
16 | XPNPEP3 (UniProt Q9NQH7) | 0.061 | 0.044 | 0.019 | -0.013 | 0.021 | -0.002 | -0.018 | -0.015 | -0.003 | -0.028 | -0.045 | 0.024 | 0.005 | 0.017 | -0.08 | 0.011 | -0.012 | 0.013 | -0.218 | -0.016
